# Assay outcomes (PubChem)
# PLK1 PBD inh: blocks phosphopeptide binding to human PLK1 polo-box domain; Potency, µM, without a hit: max response, negative = inhibition, actives largely listed as inhibitors; 2.8% of 360,000 active; Plk1 PBD binding of FITC phosphopeptide, fluorescence polarization; AID 720504; P53350; note: series mostly up to about 57 µM; % is set by controls: 0 for no effect and ±100 for the full control effect; nearly all actives have a fitted effect of over 65% in size
# G9a block: inhibitors of human histone lysine methyltransferase G9a. Q96KQ7. AID 504332. G9a H3K9 monomethylation, AlphaScreen, 2 h. Potency, µM (titrated, usually from 102 µM), for the others: top-dose activity, negative = inhibition, most hits filed as inhibitors. 8.8% of 350,000 active; note: % is set by controls: 0 for no effect and ±100 for the full control effect; nearly all actives have a fitted effect of over 75% in size
#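 Methyltransferase reactions run at room temperature for 2 h (20 nM enzyme, 500 nM biotin-H3K9 peptide, 20 uM SAM) after a 15 min compound preincubation; product detected by AlphaScreen beads and anti-H3K9me1 antibody.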
# JMJD2A Tudor: blocks the human JMJD2A Tudor domain; AlphaScreen JMJD2A-Tudor / H3K4me3 peptide binding; Potency, µM (series often up to 114 µM), for the others: top-dose activity change, negative = inhibition, usual class: inhibitors; 4.4% of 390,000 active; note: % is set by controls: 0 for no effect and ±100 for the full control effect; nearly all actives have a fitted effect of over 50% in size
# BAZ2B block: inhibitors of human BAZ2B bromodomain; AlphaScreen BAZ2B-H3K14Ac peptide displacement; Q9UIF8; 4.4% of 360,000 active; Potency, µM (series often up to 114 µM), inactives show top-dose activity change, negative = inhibition, actives largely listed as inhibitors; note: % is set by controls: 0 for no effect and ±100 for the full control effect; nearly all actives have a fitted effect of over 60% in size
# Target sequence (Q9UIF8 whole entry, looked up): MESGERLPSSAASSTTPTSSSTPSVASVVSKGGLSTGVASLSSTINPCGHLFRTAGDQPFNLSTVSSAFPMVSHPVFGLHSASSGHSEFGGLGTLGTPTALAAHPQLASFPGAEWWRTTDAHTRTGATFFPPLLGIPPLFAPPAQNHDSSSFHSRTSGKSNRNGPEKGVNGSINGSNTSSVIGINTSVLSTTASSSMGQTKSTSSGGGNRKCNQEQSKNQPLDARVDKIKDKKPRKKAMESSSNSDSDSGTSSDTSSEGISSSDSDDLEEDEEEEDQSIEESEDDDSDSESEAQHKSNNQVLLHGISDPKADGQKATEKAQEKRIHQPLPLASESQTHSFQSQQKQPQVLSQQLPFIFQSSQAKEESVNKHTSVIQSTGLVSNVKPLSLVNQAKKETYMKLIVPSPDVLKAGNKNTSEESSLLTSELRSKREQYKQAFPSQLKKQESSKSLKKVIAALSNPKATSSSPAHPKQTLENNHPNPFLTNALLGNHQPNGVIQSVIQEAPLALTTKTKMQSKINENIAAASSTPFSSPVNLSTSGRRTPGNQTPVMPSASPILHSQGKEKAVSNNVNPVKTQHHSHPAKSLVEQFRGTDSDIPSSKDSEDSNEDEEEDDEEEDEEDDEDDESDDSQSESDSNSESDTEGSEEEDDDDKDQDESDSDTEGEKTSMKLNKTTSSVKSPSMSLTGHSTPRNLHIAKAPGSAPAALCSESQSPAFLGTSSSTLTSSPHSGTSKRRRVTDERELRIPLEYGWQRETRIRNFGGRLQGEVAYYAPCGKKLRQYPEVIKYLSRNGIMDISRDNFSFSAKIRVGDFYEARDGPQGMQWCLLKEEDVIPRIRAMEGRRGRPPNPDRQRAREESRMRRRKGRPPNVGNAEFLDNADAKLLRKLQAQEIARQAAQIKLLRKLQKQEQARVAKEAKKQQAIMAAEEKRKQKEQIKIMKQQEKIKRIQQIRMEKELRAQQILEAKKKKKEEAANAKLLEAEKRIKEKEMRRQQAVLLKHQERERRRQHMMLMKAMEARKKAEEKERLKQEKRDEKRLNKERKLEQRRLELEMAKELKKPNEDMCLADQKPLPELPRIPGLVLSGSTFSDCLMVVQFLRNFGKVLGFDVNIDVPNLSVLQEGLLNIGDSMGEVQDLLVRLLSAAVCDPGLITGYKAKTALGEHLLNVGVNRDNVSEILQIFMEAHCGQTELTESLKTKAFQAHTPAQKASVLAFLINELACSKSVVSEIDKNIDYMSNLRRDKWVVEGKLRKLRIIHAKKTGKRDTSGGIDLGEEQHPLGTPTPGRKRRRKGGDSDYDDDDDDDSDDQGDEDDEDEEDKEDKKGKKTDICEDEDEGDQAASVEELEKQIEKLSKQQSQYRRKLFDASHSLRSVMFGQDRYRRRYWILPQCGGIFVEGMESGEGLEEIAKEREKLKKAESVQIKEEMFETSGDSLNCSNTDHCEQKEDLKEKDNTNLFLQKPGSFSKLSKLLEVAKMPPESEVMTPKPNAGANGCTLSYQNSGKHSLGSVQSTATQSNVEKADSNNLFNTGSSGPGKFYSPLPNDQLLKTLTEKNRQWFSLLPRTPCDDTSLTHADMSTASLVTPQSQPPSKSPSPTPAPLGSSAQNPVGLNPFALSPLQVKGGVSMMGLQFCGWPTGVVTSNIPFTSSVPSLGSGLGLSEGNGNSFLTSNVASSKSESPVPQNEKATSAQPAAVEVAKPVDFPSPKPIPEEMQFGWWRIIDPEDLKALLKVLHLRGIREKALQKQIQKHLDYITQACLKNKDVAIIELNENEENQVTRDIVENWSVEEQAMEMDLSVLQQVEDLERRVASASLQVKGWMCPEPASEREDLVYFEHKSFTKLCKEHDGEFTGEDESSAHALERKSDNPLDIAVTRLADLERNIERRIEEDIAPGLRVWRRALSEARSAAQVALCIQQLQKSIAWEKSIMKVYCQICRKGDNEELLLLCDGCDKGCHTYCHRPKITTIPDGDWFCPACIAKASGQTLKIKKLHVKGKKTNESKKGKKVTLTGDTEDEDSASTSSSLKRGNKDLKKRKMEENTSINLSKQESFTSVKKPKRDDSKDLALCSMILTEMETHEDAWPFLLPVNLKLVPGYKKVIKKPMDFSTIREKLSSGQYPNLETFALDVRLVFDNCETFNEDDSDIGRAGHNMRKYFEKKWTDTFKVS
#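 Compounds, titrated to a top concentration of 110 uM, were incubated 30 min at room temperature with preformed BAZ2B/acetyl-K14 H3 peptide complex (50 nM each). Proximity signal was measured by AlphaScreen after 20 min with beads.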
# Sfp PPTase inh: blocks B. subtilis Sfp PPTase activity | Biochemical Sfp PPTase activity, qHTS | Potency, µM, for the others: largest response in the series, negative = inhibition, most hits filed as inhibitors | Q9F4F7 | 3.5% of 310,000 active | AID 1490;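 note: the enzyme is Sfp with the accession as filed and its product quenches rhodamine fluorescence; 0% = enzyme reaction without inhibitor and -100% = no enzyme wells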
#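 Buffer: 50 mM Hepes-Na pH 7.6, 10 mM MgCl2, 0.01% Nonidet P-40, 0.01% BSA. Enzyme 15 nM, pre-exposed to compound 15 min; substrates then added and fluorescence change tracked over 30 min.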
# HP1b chromo inh: blocks HP1-beta chromodomain binding to methylated histone tails. 0.56% of 390,000 active. AlphaScreen HP1-beta / biotin-H3K9me3 peptide binding. Potency, µM (top dose mostly 114 µM), inactives show top-dose activity change, negative = inhibition, usual class: inhibitors. AID 540317; note: nearly all actives have a fitted effect of over 70% in size
#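 HP1-beta protein (50 nM final) preincubated 30 min at room temperature with biotinylated H3(1-18)K9me3 peptide (50 nM) in PBS pH 7.4, 0.01% Tween-20, then compound added for 30 min. AlphaScreen streptavidin donor/nickel chelate acceptor beads (10 ug/mL final), 30 min dark, luminescence read.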
# TbPYK inh: confirmation of Trypanosoma brucei pyruvate kinase inhibitors; shares compounds with PLK1 PBD inh; recombinant TbPYK, Kinase-Glo ATP luminescence; Potency, µM (top dose mostly 76.9 µM), for inactives: top-dose activity change, negative = inhibition, most hits filed as inhibitors; 67% of 890 active; AID 720569; note: % is set by controls: 0 for no effect and ±100 for the full control effect; nearly all actives have a fitted effect of over 70% in size
# TbPYK orthogonal: orthogonal confirmation of Trypanosoma brucei pyruvate kinase inhibitors | Potency, µM (titrated, usually from 76.9 µM), for inactives: top-dose activity change, negative = inhibition, hits mostly inhibitors | AID 720584 | recombinant TbPYK, ADP-Glo luminescence, 60 min | shares compounds with PLK1 PBD inh | 62% of 890 active; note: % is set by controls: 0 for no effect and ±100 for the full control effect; nearly all actives have a fitted effect of over 75% in size
# * marks the source's active call; other numbers are inactive results; ? = inconclusive; / = no result given; [ ] = dose if it differs, or a comment. In the library only some 12% were active in any assay of this set; here they are far more common. Calls come from the whole dose curve; as a rule, active = well fitted curve in the direction sought with a large enough effect; inconclusive = small, poorly fitted or top-dose-only effect, or another doubt; inactive = no such curve, though single readings can be large; an effect the other way counts as inactive or inconclusive. Potency is the fitted concentration of half-maximal effect.
SMILES,PLK1 PBD inh,G9a block,JMJD2A Tudor,BAZ2B block,Sfp PPTase inh,HP1b chromo inh,TbPYK inh,TbPYK orthogonal
Cc1ccc(-c2nnc(NC3CCCC3)s2)cc1,-10%,56%,-9%,-1%,3%,33%,/,/
O=C(CCCn1c(=S)[nH]c2ccsc2c1=O)Nc1ccc(F)cc1,-20%,/,/,/,/,/,/,/
O=C1C=CC(=O)N1CCCCCCN1C(=O)C=CC1=O,3.4µM*,1.6µM*,18µM*,-25%,3.5µM*,?,7.1µM*,7.1µM*
CC1CCN(C(=S)NC(=O)c2cccs2)CC1,-1%,45µM*,-10%,-19%,5%,23%,?,14µM*
COCCNC(=O)C1CCC(CNS(=O)(=O)c2ccc3c(c2)CC(C)N3C(C)=O)CC1 (stereo unspecified),/,-30%[59 µM],-14%,-25%,/,35%,/,/
CCOc1ccccc1N1CSC2=C(C#N)C(c3c(OC)ccc4ccccc34)CC(=O)N2C1 (stereo unspecified),19µM*,0.56µM*,35µM*,50µM*,3.2µM*,?,1.4µM*,1.8µM*
Fc1ccc(C[n+]2csc3ccccc32)cc1,12µM*,?,?,56µM*,45µM*,15%,7.9µM*,13µM*
Cc1cc(-c2cc(-c3ccc(Cl)cc3)nc(N)c2C#N)co1,21µM*,?,40µM*,?,10µM*,-9%,-21%,40µM*
CCc1nc(SCC(=O)Nc2ccc(NC(C)=O)cc2)n[nH]1,/,9%[59 µM],-10%,1%,/,4%,/,/
CCN1C(=O)/C(=C2/C=Cc3cc(C)ccc3N2CC)N(C)C1=S,0%,11µM*,16µM*,40µM*,?,?,35µM*,-26%
COc1ccccc1NCCC(=O)OCC(=O)Nc1cc([N+](=O)[O-])ccc1F,-6%,/,?,/,/,-17%,/,/
O=C(CN1C(=O)NC(Cc2c[nH]c3ccccc23)C1=O)Nc1ccc(F)cc1F (stereo unspecified),0%,/,-12%,/,/,2%,/,/
COc1ccccc1C(=O)Nc1cccc(OCc2cc(=O)n3c4c(sc3n2)CCCC4)c1,/,8%[59 µM],-9%,-3%,/,34%,/,/
Cc1ccc(-c2cc(C(=O)Nc3cccnc3)c3ccccc3n2)o1,?,8.9µM*,22µM*,-33%,?,?,?,-27%
CCn1c(=O)cc(C(F)(F)F)[nH]c1=S,-12%,25µM*,-21%,-13%,79µM*,31%,?,35µM*
Cc1ccc(N2CC(C(=O)Nc3cccc(C(=O)NC4CC4)c3)CC2=O)cc1 (stereo unspecified),-8%,5%[12.7 µM],-14%,-37%,/,27%,/,/
CC(=O)NC1=NC(=O)/C(=C/c2cn(C(C)=O)nc2-c2ccccc2)S1,9.5µM*,8.9µM*,22µM*,-28%,28µM*,?,?,?
COc1cc(OC)c(C2CC(=O)N3CN(c4ccc(C)cc4)CSC3=C2C#N)cc1OC (stereo unspecified),21µM*,-21%[2.33 µM],4.5µM*,?,5µM*,?,1.4µM*,1.3µM*
O=C(O)C(Cc1ccccc1)N1C(=O)C=CC1=O (stereo unspecified),6.7µM*,/,/,/,/,/,18µM*,32µM*
CN(C)c1ccc(C(c2ccc(N(C)C)cc2)C(O)c2ccccc2)cc1 (stereo unspecified),2%,/,22µM*,/,/,?,2.8µM*,?
CC1(C(=O)NCCC(F)(F)F)Cc2c(-c3cccc(C(N)=O)c3)ccnc2O1 (stereo unspecified),-12%,/,/,/,/,/,6%,-2%
COCCn1c(=O)cnc2cnc(N3CCNCC3)nc21,/,-41%[12.7 µM],/,/,14%,/,/,/
Cc1nc(SCC(=O)c2cccc([N+](=O)[O-])c2)n[nH]1,?,?,40µM*,-8%,20µM*,?,?,?
O=C(CCCCn1c(=S)[nH]c2ccsc2c1=O)NCc1ccc2c(c1)OCO2,-27%,10µM*,-33%,?,-14%,17%,0.35µM*,1.1µM*
O=C(CN1C(=O)CC(c2ccco2)Sc2ccccc21)Nc1ccc(OC(F)(F)F)cc1 (stereo unspecified),/,0%[59 µM],-19%,0%,/,5%,/,/
SMILES,PLK1 PBD inh,G9a block,JMJD2A Tudor,BAZ2B block,Sfp PPTase inh,HP1b chromo inh,TbPYK inh,TbPYK orthogonal
Cn1cnnc1SCC(=O)c1cc2ccccc2oc1=O,?,?,89µM*,?,-75%,-18%,16µM*,16µM*
Cc1ccc(CN(C)C(=O)c2ccccc2Oc2ccccc2)o1,-26%,?,?,-35%,14µM*,-21%,20µM*,25µM*
CCOC(=O)c1nn(-c2ccccc2)c(C(=O)OCC)c1N,-1%,-24%[12.7 µM],-7%,-1%,16%,27%,/,/
CSc1ccccc1NC(=O)Nc1cccc(Cl)c1Cl,-10%,0%[59 µM],-13%,7%,3%,30%,/,/
O=C1CC(Sc2nnnn2-c2ccccc2)C(=O)N1c1cccc(Cl)c1 (stereo unspecified),?,0.89µM*,-7%,-1%,13µM*,27%,28µM*,32µM*
COc1ccc(N=C2SC(CC(=O)Nc3ccc(OC)cc3OC)C(=O)N2C)cc1 (stereo unspecified),-2%,-28%[12.7 µM],-15%,2%,-5%,18%,/,/
COc1ccc(Cl)cc1NC(=O)NCCN1CCCCC1,10%,?,-8%,-14%,22%,34%,/,/
COc1cccc(C(=O)CSc2nnc(CNS(C)(=O)=O)n2-c2ccc(C)cc2)c1,-19%,18µM*,18µM*,-24%,-27%,?,?,28µM*
Cc1ccc(S(=O)(=O)NCC2CCCO2)cc1 (stereo unspecified),6%,19%,-19%,10%,14%,47%,/,/
O=C(c1ccccc1)c1cc2ccc(O)cc2oc1=O,-8%,-37%[59 µM],-7%,11%,-26%,16%,?,9%
CCOC(=O)C1=C(C)N=c2s/c(=C/c3cccc([N+](=O)[O-])c3O)c(=O)n2C1c1cc(OC)c(OC)c(OC)c1 (stereo unspecified),27µM*,2.2µM*,14µM*,7.9µM*,56µM*,16µM*,32µM*,?
CN(/N=C/C=C/c1ccccc1)c1cc(=O)n(C)c(=O)[nH]1,-7%,35%[59 µM],?,-38%,?,17%,/,/
COc1ccc(OC)c(C2C(C(C)=O)=C(O)C(=O)N2Cc2cccnc2)c1 (stereo unspecified),-12%,?,-10%,?,-10%,27%,/,/
CC(C)(C)OC(=O)NCC(=O)NNC(=O)c1nc2ccccc2[nH]1,/,/,-15%,/,/,/,/,/
